SMILES strings stand for the structures. The campaign covered roughly 69,000 compounds. About 8,600 (12%) showed an effect of 50% or more. Many of the other results were omitted from the sample, so strong results are more common in it than they were.

This assay relates to Plasmodium berghei. Briefly: Screen against P. berghei liver stage (PbLuc), transformed with Luciferase, at 10uM. Particulars: tested at 10 uM. The format is functional, HepG2.
`O=C(Nc1nncs1)N1CCC(CCc2ccc(O)cc2)CC1`: the INHIBITION is listed as 12.5%.
The figure for `Cc1cccc(C(=O)N2CC(Cc3nccc4ccn(C)c34)C2)n1` is -23.8%; for `O=C(c1ccc[nH]1)N1CCc2ncc(Cn3cccn3)n2CC1` it is 25.6%; for `COc1ccc(CC(=O)N2CC[C@@H]3CN(C)S(=O)(=O)[C@@H]3CC2)cc1` it is 37.5%.
Turning to `O=S(=O)(N[C@@H]1CCO[C@]2(CCN(CC3CCOCC3)C2)C1)C1CC1`, the INHIBITION is 1.48%.
In the case of `CCn1ncc(CNc2[nH]cnc3nncc2-3)c1C`, the INHIBITION stood at 25.3%.
Turning to `CCN(CC)Cc1nnc2sc(C(C)Oc3ccccc3)nn12` (stereo not drawn), the INHIBITION is recorded as -2.93%.
For the molecule `COCCN1CCCn2cnc(CNC(=O)N(C)C)c2C1`, the INHIBITION is reported as 29.8%.
The figure for `O=C(c1ccccn1)N1CCc2c(nc(N3CCCC3)[nH]c2=O)C1` is 50%; for `Cc1nc(C)n(CC2CCCN(CC(=O)Nc3cc(C)on3)C2)n1` (stereo not drawn) it is -18.945%; for `CN1CCCC2(CC1)CCN(C(=O)CCc1ccccc1O)CC2` it is 56.5%.
The figure for `COCCCC1CCN([C@@H]2c3ccccc3C3(CCNCC3)[C@H]2O)CC1` is 17.5%; for `O=C1CCC2(CCCN(C(=O)Cc3cccnc3)C2)N1` (stereo not drawn) it is 0.112%; for `CC(Cc1cccc(F)c1)NCc1cnc(N2CCN(C)CC2)nc1` (stereo not drawn) it is 23.2%.
The figure for `CNCC(=O)Nc1cccc(-c2cnc(NCCS(C)(=O)=O)nc2)c1` is 45.6%; for `CC(Nc1ncnc2c1CCNCC2)c1nc2c(s1)CCCC2` (stereo not drawn) it is 1.98%; for `CC(=O)NCC(=O)N1CCc2c(CN(C)C)nn(C(C)C)c2C1` it is 34.9%.
`Cn1nc(CN2CCCC2)c2c1CN(C(=O)c1cccnc1)CC2`: the INHIBITION is recorded as -31.3%.
With `CCOc1ccccc1NC(=O)N(CCO)Cc1ccsc1`, the INHIBITION is -8.51%.
The figure for `Fc1ccc(N2CCCN(c3ccc(Cn4ccnc4)cn3)CC2)cc1` is 92.8%; for `O=C(Cc1ccc2c(c1)CCCC2)Nc1cccnc1N1CCSCC1` it is 53.5%; for `CNC(=O)c1cnc(/C=C/c2ccc(OC)c(O)c2)s1` it is 40.1%.
The figure for `Cc1nc2[nH]cnc(NCCN3CCOCC3)c-2n1` is 36.8%; for `CC(C)NC(=O)c1cc2c(s1)CCN2c1ncccn1` it is -21.3%.
`CCc1cc(N[C@@H](CC(C)C)C(N)=O)n2nc(C)c(C)c2n1`: the INHIBITION stood at 47.7%.
As for `Cc1cc(CN(C)C(=O)NCc2ccco2)no1`, the INHIBITION is 14.1%.
Take `O=C(O)c1ccccc1CN1CCCC(Cc2ccn[nH]2)C1` (stereo not drawn): the INHIBITION was found to be 7.721%.
As to `Cc1cc(C(=O)NCC(O)c2c(Cl)cccc2Cl)nn1C` (stereo not drawn), the INHIBITION was 25.2%.
Take `CCOCC(O)CN1CCN(C(=O)c2ccc(C)nc2)CC1` (stereo not drawn): the INHIBITION is listed as 24.2%.
The figure for `CCO[C@@H]1CC[C@H]2[C@H]1OCCN2Cc1ccoc1` is 35.8%; for `CCCc1nnc(N2CCN(c3cccc(C)c3C)CC2)o1` it is 30.1%.
On to `CC(SCc1cc(Br)cc2cccnc12)C(N)=O` (stereo not drawn), for which the INHIBITION was found to be 58.1%.
For `Cc1nc(-c2ccco2)ccc1C(=O)NCC(=O)N1CCCCC1`, the INHIBITION stood at -5.65%.
Take `O=C(NCc1ccco1)[C@@H]1CCO[C@@H]2CCN(c3ncccn3)C[C@@H]21`: the INHIBITION amounted to 36.9%.
`Cc1nnc(CN2CCCC2c2ccc(Cl)c(Cl)c2)o1` (stereo not drawn): the INHIBITION was 21.5%.
In the case of `O=C(CCn1cccn1)NCCOc1ncc(Cl)cc1Cl`, the INHIBITION was found to be 53.3%.
For the molecule `c1ccc(NC[C@@H]2CCC[C@@H]3CN(c4ncccn4)C[C@@H]32)nc1`, the INHIBITION is given as 48.4%.
`O=C(CCn1ncc2c(Cl)cccc21)NCC1CC1`: the INHIBITION stood at 68.9%.
In the case of `COCCNC(=O)C[C@@H]1COC[C@H]2CN(CC3CCOCC3)C[C@@H]12`, the INHIBITION was 36.7%.
As to `Cc1occc1CNC(=O)NCCN(C)C1CCCC1`, the INHIBITION was 16.8%.
`Cc1nc(-c2nnc[nH]2)sc1C(=O)N1CCCC1c1cccs1` (stereo not drawn): the INHIBITION amounted to -81.2%.
Take `O=C1CCNc2ncc(-c3ccc(Cl)cc3)cc2CN1C1CC1`: the INHIBITION is reported as 7.85%.
The figure for `Cc1cc(C)nc(Nc2cc(C3CCCN(C)C3)nc(C)n2)n1` (stereo not drawn) is 46.1%; for `CCCn1cc(S(=O)(=O)N[C@H]2CN(C(C)=O)C[C@@H]2C2CC2)cn1` it is 24.2%; for `Cc1noc([C@@H]2C[C@H]3OCC[C@H]3N(S(=O)(=O)N(C)C)C2)n1` it is -13%.
For the molecule `O=C1N(CCC2CCCCC2)CCCC1(O)CNCCc1ccccc1` (stereo not drawn), the INHIBITION is reported as 56.9%.
As to `CCOCCCC(=O)N1CCCC1c1nc(-c2ccccc2F)c[nH]1` (stereo not drawn), the INHIBITION worked out at 29.5%.
Turning to `CCCN1CCCC1c1ccc(C(=O)N2CCOCC2)s1` (stereo not drawn), the INHIBITION is listed as 42.1%.
Turning to `CC(C)n1ncc2cc(NC(=O)N3CCSCC3)cnc21`, the INHIBITION turned out to be 11.2%.
With `CCc1ncc2c(n1)CN(CCCc1nc3ccccc3o1)CC2`, the INHIBITION stood at 38.5%.
Take `Cc1ccc(C)c(NC(=O)c2n[nH]c(-n3cnnc3)n2)c1`: the INHIBITION was determined as 36.3%.
In the case of `CCc1ccc(CN2CCC3(CC2)CC(N2CCN(C)CC2)CO3)cc1` (stereo not drawn), the INHIBITION is recorded as 45.5%.
Consider `COc1ccc(CNC(=O)Nc2ccc(=O)n(C)c2)cc1`, for which the INHIBITION was determined as 29%.
As to `COCC(NC(=O)c1ccc[nH]1)c1cccc(C(F)(F)F)c1` (stereo not drawn), the INHIBITION turned out to be 51.3%.
On to `COCCOCC1(CNCc2ccc(F)cc2)C[C@@H](O)[C@@H](O)C1` (stereo partly drawn), for which the INHIBITION is reported as -43%.
Regarding `CCN1CC2(CC1=O)CN(C(=O)COC)CCN(S(C)(=O)=O)C2` (stereo not drawn), the INHIBITION is listed as 63%.
Regarding `c1cncc(CCc2nc(C3CC3)nn2-c2ccc3c(c2)OCCO3)c1`, the INHIBITION was determined as 50.1%.
On to `Cn1cc(CCNCc2cc(Br)c3c(c2)OCO3)cn1`, for which the INHIBITION is given as 37.6%.
Regarding `CN(C)c1ncccc1CNC(=O)NCc1ccc(Cl)s1`, the INHIBITION was -10.1%.
Take `COC[C@@]12CCO[C@@H]1CCN(C(=O)C1CC(F)(F)C1)C2`: the INHIBITION is 94.6%.
Turning to `CCCn1cc(C(=O)N2CCCC(Cc3nccs3)C2)cn1` (stereo not drawn), the INHIBITION is 17.4%.
Take `O=C(c1ccco1)N1C[C@H]2CCCN(Cc3ccc(F)cc3)[C@H]2C1`: the INHIBITION turned out to be 29.4%.
On to `CCc1cnc(CN(C)C(=O)NC2CCN(C)C2=O)s1` (stereo not drawn), for which the INHIBITION is recorded as 68.2%.
The figure for `COc1ccc(S(=O)(=O)NCC(O)c2sccc2C)cc1Cl` (stereo not drawn) is 51.7%; for `Cc1nc(CNC(=O)N2CCCC(c3ncc[nH]3)C2)sc1C` (stereo not drawn) it is 23.5%; for `CSC(C)C(=O)N(C)CC(=O)Nc1ccc(Br)cn1` (stereo not drawn) it is -17.6%.
On to `Cc1noc(C)c1CN(C)C(=O)CCOc1ccc(Cl)cc1`, for which the INHIBITION came out at 2.65%.
The figure for `O=C(NCC1(CO)CC1)NC(c1nccs1)C1CC1` (stereo not drawn) is -10.8%; for `CCOCc1cnc2n1CCN(C(=O)Cc1ccco1)C2C` (stereo not drawn) it is 10.5%.
As to `Cc1noc(C)c1C(=O)NCc1ccc(N2CCC(C)CC2)nc1`, the INHIBITION amounted to 74.9%.
The figure for `N#Cc1ccc(N2CCCN(CCCn3cncn3)CC2)cc1` is 9.87%.
Regarding `CS(=O)(=O)N1CCC(CNc2c(Cl)cccc2C#N)CC1`, the INHIBITION is 19.7%.
As for `CCCNC(=O)[C@@H]1CCCN1[C@@H](C(=O)NC)C1CC1`, the INHIBITION came out at -20.8%.
